Screens (PubChem BioAssay)
D1 agonist: agonists of human D1 dopamine receptor; P21728; HEK293 T-REx D1 cells, calcium flux, agonist mode; activation, % at 2 µM; 1% of 360,000 active; AID 504660; in the data active = activation above about 30%; also: 0% is about no effect
Target sequence (P21728 whole entry, looked up): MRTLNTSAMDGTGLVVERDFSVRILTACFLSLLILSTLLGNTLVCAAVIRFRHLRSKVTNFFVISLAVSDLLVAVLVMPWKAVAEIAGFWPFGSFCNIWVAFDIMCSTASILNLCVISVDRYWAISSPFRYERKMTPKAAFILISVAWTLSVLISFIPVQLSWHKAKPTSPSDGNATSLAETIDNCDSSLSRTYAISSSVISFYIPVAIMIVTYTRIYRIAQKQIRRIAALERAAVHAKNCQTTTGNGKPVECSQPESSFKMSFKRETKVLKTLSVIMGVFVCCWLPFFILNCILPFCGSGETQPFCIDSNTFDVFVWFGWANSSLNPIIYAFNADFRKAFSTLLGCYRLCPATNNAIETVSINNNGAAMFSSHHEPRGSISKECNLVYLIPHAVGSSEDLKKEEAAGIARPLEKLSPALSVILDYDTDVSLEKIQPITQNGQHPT
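Inducible HEK293 T-REx D1 cells, force-coupled to calcium signalling, were plated at 4000 cells/well with tetracycline and held overnight at 30 C. After no-wash calcium dye loading, compound-evoked calcium rise over 180 s flagged agonists.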
DRD3 antagonist: D3 dopamine receptor (human) antagonism; 2.5% of 360,000 active; P35462; max response, negative = inhibition, %; D3R cells, DiscoveRx beta-arrestin luminescence, antagonist mode; active compounds read low; in the data active = max response below about -50%; inconclusive = no clear call, values can overlap the other calls; also: % is scaled to controls: 0 for no effect and ±100 for the full control effect
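Cells plated overnight at 1500 cells/well, then exposed to library compounds with dopamine controls for 90 minutes at 37 degrees C. DiscoveRx reagent added for 30–60 minutes at room temperature; luminescence read, quantitative HTS format.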
D1 potentiator: enhances dopamine response at the human D1 receptor; P21728; potentiation, % at 10 µM; 0.036% of 360,000 active; HEK293 TREx D1 cells, calcium flux, dopamine EC20 potentiation; in the data active = potentiation above about 30%; also: 0% is about no effect
D1 antag: antagonists of human D1 dopamine receptor. activity change, negative = inhibition, % at 10 µM. HEK293 TREx D1 cells, calcium flux, dopamine EC80; active compounds read low. P21728. 3.2% of 360,000 active. AID 504652; in the data active = activity change below about -30%; also: % is scaled to controls: 0 for no effect and ±100 for the full control effect
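Kinetic fluorescence of a calcium dye serves as the read-out. D1-expressing Hek293 Trex cells, induced overnight at 30 C, are exposed to compound for 180 s before an EC80 dopamine addition, then read 180 s further.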
DRD3 agonist: activates the human D3 dopamine receptor; 0.58% of 410,000 active; P35462; AID 652048; max activation, %; D3R DiscoveRx beta-arrestin cells, luminescence, 90 min; in the data active = max activation above about 30%; also: 0% is about no effect
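Cells at 1500/well, incubated overnight, then treated with pinned compounds (dopamine as control) for 90 min at 37 degrees C. DiscoveRx reagent added for 30 - 60 minutes at room temperature; luminescence read.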
The depositor's hits bear a star; ? = inconclusive; · = no result shown. Only some compounds are listed: those with a hit (about 6.1% of all), similar ones and a draw of the others.

SMILES	D1 agonist	DRD3 antagonist	D1 potentiator	D1 antag	DRD3 agonist
CSc1cccc(CN2CCC(CO)(Cc3cccc(C(F)(F)F)c3)CC2)c1	41*	?	-1	13	-18
CCOc1ccc(/C(O)=C2/C(=O)C(=O)N(c3ncccn3)C2c2ccc(C)cc2)cc1 (centres undefined)	3	-21	0	6	31*
NNc1nc(-c2ccccc2)cc(-c2ccccc2O)n1	·	-100*	·	·	-86
O=C(COC(=O)/C=C/c1cccc(F)c1)NC1CCCCC1	·	13	·	·	1
COc1ccc(NC(=O)NCCN2CCCCC2)cc1	5	-6	-3	-11	-4
CCOC(=O)N1CCN(Cc2ccccc2Cl)CC1	0	-12	-6	6	-7
O=C(CNC(=S)N(Cc1ccccc1)Cc1ccccc1F)NCc1ccccc1	2	-4	10	11	-11
COc1ccccc1CNC(=O)[C@H](C)NC(=O)C1CCN(C(=O)[C@@H]2CCCN2C(=O)OC(C)(C)C)CC1	1	?	-4	2	-21
Cc1cccc(-c2nc(CCNC(=O)c3ccccc3Br)cs2)c1	3	·	-6	-39*	-14
CSc1cccc(NC(=O)Nc2ccc(Cl)cc2)c1	13	?	-9	-33*	-4
COc1ccc(-c2nn(-c3ccc(C)c(Cl)c3)c3c2cnc2cc(OC)c(OC)cc23)cc1	7	·	1	-3	2
O=C(COc1ccc(F)cc1)Nc1ccc(-n2cnnn2)cc1	4	8	-12	-36*	0
COc1cccc(N2CCN(C(=O)c3c4c(nc5ccccc35)C(=O)N(C3CCCCC3)C4)CC2)c1	1	·	-2	-23	4
COc1cc(OC)c(OC)cc1CN1CCCC(C(=O)c2ccc3c(c2)OCO3)C1 (centres undefined)	1	-93*	-5	-10	-18
COc1ccc(OC)c2sc(N(Cc3cccnc3)C(=O)c3ccc(C(C)=O)cc3)nc12	-1	·	-1	·	-5
COc1ccc(CNc2oc(-c3ccc(COc4ccccc4C)o3)nc2C#N)cc1	0	·	1	-3	6
Cc1cccnc1C(NC(=O)C1CCN(CCCc2ccccc2)CC1)c1ccc(Cl)cc1 (centres undefined)	·	-78*	·	·	-16
CCn1cc(C(=O)NCCc2ccccc2)c(=O)c2cc(F)c(N3CCN(C)CC3)cc21	3	-19	-3	0	-1
Cc1ccnc(NC(=O)C2CC(=O)N(Cc3ccccc3)C2)c1 (centres undefined)	22	1	1	-44*	-1
COc1ccc(/C=C2\SC(=O)N(CCNC(=O)C3CCN(S(=O)(=O)c4cccs4)CC3)C2=O)cc1	6	8	-6	-35*	12
Cc1cc(C)cc(NC(=O)C2COc3ccccc3O2)c1 (centres undefined)	·	-1	·	·	-3
O=C(COC(=O)C1CCC1)Nc1ccc(Oc2ccccc2)cc1	4	-17	-2	-14	24
Fc1ccc(-[n+]2nc(Nc3ccccc3)sc2-c2c3ccccc3cc3ccccc23)cc1	7	-63*	-5	-4	-19
Cc1ccc(COC(=O)c2[nH]c3c(c2C)C(=O)CC(c2ccc(N(C)C)cc2)C3)cc1 (centres undefined)	3	·	4	6	-2
c1ccc(Cn2nnc3c(NCCN4CCOCC4)ncnc32)cc1	3	17	-17	-31*	0
SMILES	D1 agonist	DRD3 antagonist	D1 potentiator	D1 antag	DRD3 agonist
Cc1ccc(C(=O)Nc2ccc(N3CCOCC3)cc2N2CCOCC2)cc1	2	2	-19	-69*	3
CCCNC(=O)N1C[C@H](O)COC[C@@H]2O[C@@H](CC(=O)NCCCN3CCOCC3)CC[C@H]21	·	3	·	·	-6
Cc1cccc(C)c1-n1nnnc1C(c1ccnc2ccccc12)N1CCN(C(=O)OC(C)(C)C)CC1 (centres undefined)	·	5	·	·	-4
COc1c(/C=N/Nc2ccc([N+](=O)[O-])cc2[N+](=O)[O-])c(C)nn1-c1ccccc1	0	-3	0	-33*	0
O=C(NC(NC(=S)Nc1c(Cl)cc(Cl)cc1Cl)C(Cl)(Cl)Cl)OCc1ccccc1 (centres undefined)	4	-76*	-8	-3	1
C=CCSc1nc(C)c(CCCC)c(=O)[nH]1	1	12	-3	-18	4
Cc1cn2c(=O)cc(COC(=O)c3cccc(NC(=O)c4ccccc4Cl)c3)nc2s1	2	·	0	4	7
CCOC(=O)C1CCN(C(=O)c2[nH]c3ccc(OC)cc3c2C)CC1	2	3	1	-67*	12
O=C(CSc1nc2nc(-c3cccs3)cc(C(F)(F)F)c2c(=O)[nH]1)C(F)(F)F	0	-7	1	1	-5
COc1ccc(C(C(=O)NCC2CCCO2)N(C(=O)Cn2nnc3ccccc32)c2ccc(NC(C)=O)cc2)c(OC)c1 (centres undefined)	18	17	-7	-67*	2
COC(=O)c1cc2sccc2n1Cc1ccc(F)cc1Cl	5	·	-2	2	0
O=C(O)c1cccc(NS(=O)(=O)c2ccc3c(c2)OCCCO3)c1	2	20	1	5	5
Cc1cccc(NC(=O)c2cccc(NC(=O)c3ccco3)c2)c1C	·	7	·	·	-3
CN(C)c1ccc(N=Nc2nc3ccccc3n2C)cc1	3	-74*	-5	-1	-20
O=C(Cc1ccccc1)Nc1cccc(-c2nc3cccnc3s2)c1	-1	·	-2	-2	78*
O=C(Nc1nc(-c2nc3ccccc3s2)cs1)c1ccc(S(=O)(=O)N2CCOCC2)cc1	9	48	-3	4	51*
CC(=O)Nc1cccc(C(=O)OCc2csc(CC(=O)Nc3ccccc3C)n2)c1	8	4	-1	-27	1
Cc1cccc(N2CCN(CC(=O)NCC3CCCCC3)CC2)c1C	6	-63*	-6	-2	-6
CCCCN1CC(=O)N2[C@@H]3c4cc(OC)ccc4OC[C@@H]3[C@H](C(=O)OCC)[C@]2(C)C1=O	·	14	·	·	49*
CS(=O)(=O)c1ccc([C@@H](O)[C@@H](CO)NC(=O)C(Cl)Cl)cc1	-2	-51*	3	-10	-25
N#CC1=C(N)Oc2cc(N)ccc2C1c1cccc(F)c1 (centres undefined)	7	-12	-4	-7	6
